PubChem BioAssay (NCATS)

Assay: High-throughput drug toxicity screening in the BPDCN cell line Cal-1 (AID 1224825)
Conditions: Cal-1 BPDCN cell viability, qHTS; at 45.8 µM (top of the series) unless noted
From the text: Blastic plasmacytoid dendritic cell neoplasm (BPDCN) is a rare, aggressive and largely incurable hematologic malignancy originating from plasmacytoid dendritic cells (pDCs). Although an initial response to chemotherapy is common, BPDCN prognosis is extremely poor and most patients relapse with drug-resistant disease leading to a median overall survival of ~1 year after diagnosis. To explore novel potential therapeutic strategies in BPDCN, we performed a high-throughput drug toxicity screening in BPDCN cell liens, using of a library of 1,912 small molecules, enriched for compounds that are either approved or in early stages of development for cancer therapy.
A total of 500 exponentially growing Cal-1 cells were seeded per well in 5 uL of media (RPMI + Glutamine, without phenol red plus10% FBS and 1X Pen/Strep) into 1536-well solid white high base tissue culture treated Greiner One Bio Plates (789173-F), using a multidrop combi dispenser and a small sterile cassette. Compounds and controls totaling 23nL per well (negative control DMSO and positive control 9.2 uM Bortezomib-final) were immediately added to the plates using a 1536 head pin tool from Kalypsys. The plates were then covered with stainless steel gasket lids from Kalypsys and incubated for 48 hours at 37C under 95% relative humidity with 5% CO2. After 48 hours, the plates were removed and allowed to reach room temperature before 3 uL of Cell Titer Glo reagent (Promega) were added using an Aurora Flying Reagent Dispenser Bioraptor. The plates were then spun at 1000 rpms to remove bubbles and incubated for 15 minutes at room temperature before reading on a ViewLux using a luminescent filter with a 10 second exposure. The relative luciferase units were used to calculated percent activity using DMSO as 100% and Bortezomib as 0%.

Compound	viability (% of control)
S=P(N1CC1)(N1CC1)N1CC1	27.1%
COc1cc2c(Nc3ccc(Br)cc3F)ncnc2cc1OCC1CCN(C)CC1	5.58%
COC(=O)Nc1nc2ccc(Sc3ccccc3)cc2[nH]1	18.7%
CN(CCOc1ccc(CC2SC(=O)NC2=O)cc1)c1ccccn1 (stereo not given)	107%
COc1nc(N)nc2c1ncn2[C@@H]1O[C@H](CO)[C@@H](O)[C@@H]1O	78%
O=C(O)c1cn(C2CC2)c2cc(N3CCNCC3)c(F)cc2c1=O	103%
CNC(=O)c1cc(Oc2ccc(NC(=O)Nc3ccc(Cl)c(C(F)(F)F)c3)cc2)ccn1	9.69%
CCn1cc(C(=O)O)c(=O)c2cc(F)c(N3CCNCC3)cc21	104%
CS(=O)(=O)c1ccc([C@@H](O)[C@@H](CO)NC(=O)C(Cl)Cl)cc1	86.4%
COc1ncnc(NS(=O)(=O)c2ccc(N)cc2)c1OC	96.2%
CCCCCCNC(=O)n1cc(F)c(=O)[nH]c1=O	33.8%
Clc1ccccc1CN1CCc2sccc2C1	45.9%
Cn1c(=O)c2c(ncn2CC(O)CO)n(C)c1=O (stereo not given)	100%
Cc1cccc(N(C)C(=S)Oc2ccc3ccccc3c2)c1	79.3%
NC1(c2ccc(-c3nc4ccn5c(=O)[nH]nc5c4cc3-c3ccccc3)cc2)CCC1	4.61%
CC(C)(C#N)c1cc(Cn2cncn2)cc(C(C)(C)C#N)c1	105%
Cc1noc(NS(=O)(=O)c2ccc(N)cc2)c1C	96.8%
Cc1nnc(NS(=O)(=O)c2ccc(N)cc2)s1	13.2%
OC(Cn1cncn1)(Cn1cncn1)c1ccc(F)cc1F	114%
C[C@]12C=CC(=O)C=C1CC[C@@H]1[C@@H]2C(=O)C[C@@]2(C)[C@H]1CC[C@]2(O)C(=O)CO	86.4% [at 23.2 µM]

Compound	viability (% of control)
CCOC(=O)[C@H](CCc1ccccc1)N[C@H]1CCc2ccccc2N(CC(=O)O)C1=O	22.3%
CCC(C)(C)c1ccc(CC(C)CN2C[C@@H](C)O[C@@H](C)C2)cc1 (stereo not given in full)	108%
C[C@@H]1C[C@H]2[C@@H]3CCC4=CC(=O)C=C[C@]4(C)[C@@]3(Cl)[C@@H](O)C[C@]2(C)[C@@]1(OC(=O)c1ccco1)C(=O)CCl	6.87%
CCN(CC)CCn1c(=O)c(Cc2ccc(OC)cc2)nc2ccccc21	94.1%
CC(=O)[C@H]1CC[C@H]2[C@@H]3CC=C4C[C@@H](O)CC[C@]4(C)[C@H]3CC[C@]12C	107%
CN(C)CCc1c[nH]c2ccc(CS(=O)(=O)N3CCCC3)cc12	93.3%
COc1cc(NS(=O)(=O)c2ccc(N)cc2)nc(OC)n1	104%
Cc1ncc([N+](=O)[O-])n1CCO	76.6%
CC(C)(C)NC(=O)[C@H]1CC[C@H]2[C@@H]3CC[C@H]4NC(=O)C=C[C@]4(C)[C@H]3CC[C@]12C	4.87%
C[C@@H]1CN(c2c(F)c(N)c3c(=O)c(C(=O)O)cn(C4CC4)c3c2F)C[C@H](C)N1	107% [at 23.2 µM]
COc1cc([C@@H]2c3cc4c(cc3[C@H](O)[C@H]3COC(=O)[C@H]23)OCO4)cc(OC)c1OC	8.85%
CO[C@@]12[C@H](COC(N)=O)C3=C(C(=O)C(C)=C(N)C3=O)N1C[C@@H]1N[C@@H]12	2.42%
Cc1oc(=O)oc1CN1CCN(c2cc3c(cc2F)c(=O)c(C(=O)O)c2n3C(C)S2)CC1 (stereo not given)	103%
Cc1cc(NS(=O)(=O)c2ccc(N)cc2)no1	82.3%
CCCOc1ccc(C(=O)OCCN(CC)CC)cc1N	105%
CCN(CC)CC#CCOC(=O)C(O)(c1ccccc1)C1CCCCC1 (stereo not given)	104%
N[C@@H](C(=O)N[C@@H]1C(=O)N2C(C(=O)O)=C(Cl)CS[C@H]12)c1ccccc1	108%
CN(C)CCc1c[nH]c2ccc(C[C@H]3COC(=O)N3)cc12	99.9%
COC(c1ccccc1)(c1ccccc1)[C@H](Oc1nc(C)cc(C)n1)C(=O)O	121%
Nc1ccc(S(=O)(=O)Nc2ccccn2)cc1	112%
